Test results published in the supplement of paper PMC3334620.
Over roughly 33,000 sequences, “E-score (-0.5 to 0.5)” has its median near -0.036; the highest 2% begin near 0.37. What follows is part of a selection rich in the highest values, with near analogues and random picks from the rest.

Target: T1, Yer064c (UniProt P40041)
T1 sequence: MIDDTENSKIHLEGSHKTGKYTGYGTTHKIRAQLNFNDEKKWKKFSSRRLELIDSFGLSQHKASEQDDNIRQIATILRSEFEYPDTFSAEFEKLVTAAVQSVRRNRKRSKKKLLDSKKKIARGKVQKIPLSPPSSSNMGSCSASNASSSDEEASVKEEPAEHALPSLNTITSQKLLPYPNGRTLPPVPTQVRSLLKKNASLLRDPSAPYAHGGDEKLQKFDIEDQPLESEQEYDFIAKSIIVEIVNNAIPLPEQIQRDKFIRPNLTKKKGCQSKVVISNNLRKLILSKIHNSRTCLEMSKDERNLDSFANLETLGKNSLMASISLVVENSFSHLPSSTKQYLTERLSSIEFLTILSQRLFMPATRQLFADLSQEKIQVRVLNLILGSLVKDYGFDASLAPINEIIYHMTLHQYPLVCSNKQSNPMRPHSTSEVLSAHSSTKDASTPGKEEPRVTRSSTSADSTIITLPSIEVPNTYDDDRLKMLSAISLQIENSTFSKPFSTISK
Experiment: PBM E-score (8-mer binding enrichment) (E-score (-0.5 to 0.5)); higher = stronger / more preferred TF binding
Details: protein concentration: 200 nM; construct: GST-full length
Method in brief: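 PURExpress in vitro transcription/translation supplied GST-tagged yeast transcription factors, either full-length or DNA-binding domain. Applied at about 100-200 nM to universal all-10-mer Agilent arrays double-stranded by primer extension, the bound protein was detected with fluorescent anti-GST. E-scores, modified Wilcoxon-Mann-Whitney statistics, were given by the Universal PBM Analysis Suite to ungapped eight-base words pooled with their reverse complements after masliner normalisation.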

Sequence	PBM E-score
AGTCTTGG	0.315
GATGATTA	0.47
CCATCGGA	-0.00521
CTATCATC	-0.0157
AAACACTG	0.0608
ATCGTGAG	0.124
AGATGACA	0.116
ACTACGAC	0.302
CGGTGCAG	-0.0907
CGTGAGTC	0.48
CAAAGTCA	0.399
CTGTAAGC	-0.0285
AAACTGAG	0.144
AGGTAGGG	-0.121
GAAATCAC	0.347
CCCAGTCA	0.316
AAACGGGG	-0.128
ATCCTGGG	-0.0196
ACTGTCCG	-0.022
CACAGTCC	0.132
ACCGACTC	0.328
ACCTGGTG	-0.0925
GGTGAGCA	-0.00163
ACTATCTC	0.212

Sequence	PBM E-score
AGTCTTAG	0.408
ATCCATCC	0.0305
CGTCGTAC	-0.0504
ACTCAATC	0.404
TACGCATA	-0.0887
AATAGTCT	0.297
CAGTCAAC	0.36
CTAGTCGC	0.316
GACGAGTA	0.178
GGTCACAC	-0.00398
AGTGATGA	0.261
GTCATACA	0.374
CGATTAGA	0.0752
GGCGACCA	-0.416
GCACCCCA	-0.26
GAGACTGA	0.28
TAATAGCA	-0.09
ATCGAGTG	0.139
GGGACTAA	0.323
CCGACTCA	0.441
AGTCATAC	0.486
AAGTCAGC	0.422
AGTGACTG	0.403
TCGACCCA	0.0521

Sequence	PBM E-score
AGTCGTGC	0.371
ATAGTCGG	0.256
ATGTCTCA	0.414
GGTAGTGA	0.0671
AACGGGAT	-0.185
CGAGAATA	-0.0825
ACTTGACT	0.412
CCCTCCCA	-0.298
AGGAGCTC	-0.0695
CCGGGCCC	-0.315
ACACGTGC	-0.0356
TAGTCATA	0.489
CGACTACA	0.351
CCGACTTA	0.263
CGAATCCC	-0.125
GTACTAAC	0.128
AGACTACT	0.376
AGTCAACA	0.441
AATAGGCT	-0.0339
GTCACGAA	0.106
AACTTTGG	-0.0438
CCGACTGA	0.192
CAGTCACA	0.42
CGGAATCA	0.392

Sequence	PBM E-score
CGGTGGGC	-0.341
AGATAGTG	0.0368
AGAGTCGA	0.291
AGAGACAG	-0.0696
AATTGTAG	0.13
ACTAGTCT	0.345
CAGTCATG	0.458
CATCATTC	0.0981
ATCCACTC	-0.0532
AGACTCAT	0.467
AACTGACA	-0.287
CAATAGTA	-0.0839
GCTGGTGA	0.0962
CAATCAGG	0.218
AGTAAAAG	0.0408
ATAAGTCA	0.438
CTGTAGAC	0.0599
CACTTAGA	0.0684
CATGACAA	-0.00212
CCTCTGAA	-0.0251
GGAAGTGA	0.0158
GCGTTGCC	-0.252
TGTCATAA	0.0821
AGCGACTC	0.412

Sequence	PBM E-score
CTAATCAC	0.393
ATTTGGCG	-0.116
GAACTAGA	0.0303
ACCGCTCT	-0.114
ACTCATAC	0.393
GCCGTCGA	-0.0942
AGCGAGGC	-0.282
GACTCATC	0.478
CCATGCCA	-0.113
GAAGCGTA	-0.151
CATATTGG	-0.027
CAGGACTA	0.262
AATGAGGA	-0.00162
ACAAGTCA	0.374
CTGCTAGA	0.00564
AATGTGTA	0.222
AGCCATTC	0.0873
AAGATTAC	0.241
AGGGGGTC	-0.406
AACTATCC	-0.235
ATGCCAAG	-0.0388
GCATATGA	0.14
CTTAATAA	0.136
AACAGTCG	0.209

Sequence	PBM E-score
CTGACTGA	0.395
CTATAGTC	0.37
CGGGAGAA	-0.141
AAGTGACT	0.453
ATAGGGGC	-0.262
GCGACTCA	0.483
CGTCAGTA	0.0514
CTTCCGCC	-0.183
GGATTAAA	0.205
AGGAGTCC	0.297
CGCGCCCC	-0.271
CATTCTAC	-0.179
CGTAATCC	-0.0532
CCTATAGC	-0.178
CAGTCAAG	0.267
ACGTTATA	0.0989
AGTCATCG	0.492
AAGGACTA	0.375
AATCAGAG	0.269
GGTCATGA	0.255
CTGGAGAC	-0.0698
CATCAGCA	-0.143
GACCGAAC	-0.059
AACTAATC	0.15

Sequence	PBM E-score
AGTCAAGG	0.392
AGACGACG	-0.265
CAGGCATG	-0.133
GCAACTGC	-0.0982
CTCTCCAC	-0.0601
CATCGCAC	-0.211
AAGTAGTA	0.0556
ACACACGG	0.0742
GAGATTAA	0.245
GAGACCAA	-0.0383
AAGCCAGC	-0.181
GAGCTTCA	-0.142
ATATAGTG	0.0402
TATAATGA	0.256
CCGCCTGC	0.00718
ATTGGCTA	0.0683
ATGTGGAG	0.0652
CGTGACTA	0.486
